The campaign covered roughly 360,000 compounds. About 25,000 (6.9%) were called active. Inconclusive results (about 9%) are left out. The rule behind the calls is not given here. The full list was thinned out, with actives kept by preference.
These compounds were tested against Luciferin 4-monooxygenase (Photinus pyralis) (UniProt P08659) (assay: qHTS profiling assay for firefly luciferase inhibitor/activator using purified enzyme and Km concentrations of substrates (counterscreen for miR-21 project). [Related pubchem assays (depositor defined):AID2288, AID2289, AID2598, AID411]).
Assay type: functional

Luciferin 4-monooxygenase (Photinus pyralis), sequence (P08659 whole entry): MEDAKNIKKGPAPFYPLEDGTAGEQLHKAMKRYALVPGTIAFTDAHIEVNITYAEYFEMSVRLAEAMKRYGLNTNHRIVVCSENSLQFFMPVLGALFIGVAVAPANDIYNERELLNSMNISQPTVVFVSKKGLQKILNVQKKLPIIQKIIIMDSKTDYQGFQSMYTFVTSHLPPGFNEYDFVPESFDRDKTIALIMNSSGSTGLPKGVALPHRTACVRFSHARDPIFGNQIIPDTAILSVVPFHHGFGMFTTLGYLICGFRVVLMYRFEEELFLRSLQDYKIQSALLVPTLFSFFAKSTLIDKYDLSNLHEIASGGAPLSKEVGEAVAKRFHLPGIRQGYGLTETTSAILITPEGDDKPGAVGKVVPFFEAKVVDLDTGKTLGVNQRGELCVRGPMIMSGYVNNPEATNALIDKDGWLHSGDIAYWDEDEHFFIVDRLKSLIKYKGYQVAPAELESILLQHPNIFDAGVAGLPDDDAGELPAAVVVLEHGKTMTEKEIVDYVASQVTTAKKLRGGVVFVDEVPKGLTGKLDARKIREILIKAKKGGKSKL

How did the Potency turn out when `O=C(O)c1cc(-c2ccc(F)cc2F)ccc1O` was run?
The Potency was 15.1 µM (active).

For `Cn1c(NCCN2CCOCC2)nc2c1c(=O)n(Cc1cccc(Cl)c1)c(=O)n2C`, which Potency is on record?
Its Potency is “inactive”.

How did the Potency turn out when `Cc1ccccc1N=C(S)N(CCCN1CCOCC1)Cc1cccnc1` was run?
Its Potency is “inactive”.

`O=C(NC1CCCC1)c1cc(Cl)ccc1[N+](=O)[O-]` was tested. Which Potency did it give?
The Potency was “inactive”.

Reference: ChEMBL document CHEMBL1201862, “PubChem BioAssay data set” (2004)
